Source: PubChem BioAssay (NCI)
About 83,000 compounds went through this panel and 20% of them were active in at least one assay; those are over-represented in the sample as a whole.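 Assay: single dose, 48 h. Readout: percent growth (0 = no net growth; negative = cell death). Active: <10.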 Active and inactive are the calls of the source.

Each compound was assayed on COLO 205 colon (assay: NCI-60 one-dose screen, 48 h (100 = growth as untreated, 0 = no growth, -100 = all killed)). Conditions: 10 µM.

Row | Compound | growth
1 | COc1ccc(N2N=C(c3ccc4c(c3)OCCO4)CC2c2cccc(NC(=O)CCCNS(=O)(=O)c3ccc(F)cc3)c2)cc1 (centres undefined) | 84% (inactive)
2 | COc1cc(/C=N/NC(=O)c2ccc3nc(-c4ccc(Cl)cc4)[nH]c3c2)cc(OC)c1OC | -9.12% (active)
3 | O=C(N=Nc1c(O)[nH]c2ccc(Br)cc12)c1ccc2nc(-c3ccccc3)[nH]c2c1 | -67.5% (active)
4 | COc1ccccc1[C@H]1C(C(=O)c2ccc(Cl)cc2)C2(N[C@@H]1c1ccccc1)C(=O)Nc1ccc(Cl)cc12 (some centres undefined) | -69.7% (active)
5 | O=c1cc(-c2ccccc2)oc2cc(OCCCNCc3ccccc3)cc(O)c12 | -88% (active)
6 | O=C1Nc2cc(-c3ccc(NC(=O)c4cccs4)cc3)ccc2/C1=C/c1ccc[nH]1 | 99.7% (inactive)
7 | O=C(c1ccc(O)cc1)C1[C@H](c2ccc(Br)cc2)[C@@H](c2ccccc2)NC12C(=O)Nc1ccccc12 (some centres undefined) | -46.4% (active)
8 | C=C1CCC2C3(C)COC(c4ccccc4F)OC3CCC2(C)C1C/C=C1/C(=O)OCC1O (centres undefined) | -56.3% (active)
9 | C=C1CCC2C3(C)COC(c4c(F)cccc4F)OC3CCC2(C)C1C/C=C1/C(=O)OCC1O (centres undefined) | -35.8% (active)
10 | COc1cccc(/C=C2\N=C(C)N(CCc3ccc(S(N)(=O)=O)cc3)C2=O)c1 | 131% (inactive)
11 | C=C1CCC2C3(C)COC(c4cccc(F)c4)OC3CCC2(C)C1CC(O)C1=CCOC1=O (centres undefined) | 60.7% (inactive)
12 | Cn1cc(-c2cc(N)n3nc(-c4c[nH]c5ccc(Br)cc45)cc3n2)c2cccnc21 | -85.8% (active)
13 | C=C1CCC2C3(C)COC(c4c(F)cccc4F)OC3CCC2(C)C1CC(O)C1=CCOC1=O (centres undefined) | 42.4% (inactive)
14 | Brc1ccc(/C=C/c2n(Cc3ccc4ccccc4c3)c3ccccc3[n+]2Cc2ccc3ccccc3c2)cc1 | -69.3% (active)
15 | O=C(Nc1ccc(I)cc1)Nc1nc2ccc([N+](=O)[O-])cc2s1 | -92.2% (active)
16 | O=C(N/N=C/c1ccc(B(O)O)o1)c1[nH]c2ccc(Br)cc2c1-c1ccccc1 | -43.2% (active)
17 | CONC[C@]1(C)C=C2C(=O)[C@](C)(O)C3(CC3)C(C)=C2[C@H]1O | -79.1% (active)

Row | Compound | growth
18 | O=C(Nc1cccc(-c2cn(-c3ccc4oc(=O)ccc4c3)nn2)c1)Nc1cc(C(F)(F)F)cc(C(F)(F)F)c1 | 44.3% (inactive)
19 | CCCCCCCCCCCCCCCCCCCC(=O)NCCc1c[nH]c2ccc(OC(=O)CCCC(=O)OCCOOCCOOCCOOCCOOCCOOCCOOCCOOCCOOCCOOCCOOCCOOCCOC)cc12 | 117% (inactive)
20 | COc1ccc(/C(C)=N/N=C2C(=O)N(C)c3ccc(Br)cc32)cc1S(N)(=O)=O | 102% (inactive)
21 | N#Cc1c(NC(=O)c2ccc(C(F)(F)F)cc2C(F)(F)F)sc2c1CCC(=O)C2 | -73.3% (active)
22 | CNCc1cccc2c1OCCCCCC[C@@](C)(O)CC1(CC1)S(=O)(=O)c1ccc(cc1)-c1cnc(N)c(n1)C(=O)N2 | -89.9% (active)
23 | COc1cc(OC(F)(F)F)ccc1C(=O)Nc1sc2c(c1C#N)CCC(=O)C2 | 97.8% (inactive)
24 | Nc1n[nH]c2cccc(C#Cc3cccc(NC(=O)Nc4cc(C(F)(F)F)cc(C(F)(F)F)c4)c3)c12 | -77.5% (active)
25 | N#Cc1c(-c2ccc(F)cc2)nc(SCc2ccc([N+](=O)[O-])cc2)nc1N1CCOCC1 | 90.9% (inactive)
26 | CC1=N/C(=C\c2ccc(N(C)C)cc2)C(=O)N1CCc1ccc(S(N)(=O)=O)cc1 | 113% (inactive)
27 | CN(CCF)c1ccc(/C=C/C(=O)c2ccc(N)cc2O)cc1 | 111% (inactive)
28 | O=C(c1ccc(Cl)cc1)C1[C@H](c2ccccc2Br)[C@@H](c2ccccc2)NC12C(=O)Nc1ccccc12 (some centres undefined) | -42.4% (active)
29 | O=C(Nc1cc(Cl)cc(Cl)c1)Nc1cc(Cl)cc(Cl)c1 | -98.9% (active)
30 | O=C(c1ccc(O)cc1)C1[C@H](c2ccc(Br)cc2)[C@@H](c2ccccc2)NC12C(=O)Nc1ccc(Br)cc12 (some centres undefined) | -85.2% (active)
31 | COc1ccccc1[C@H]1C(C(=O)c2ccc(O)cc2)C2(N[C@@H]1c1ccccc1)C(=O)Nc1ccc(Br)cc12 (some centres undefined) | -5.4% (active)
32 | CN1CCN(c2ccc(C(=O)/C=C/c3ccc(C#N)cc3)cc2)CC1 | 87.4% (inactive)
33 | CC(C)(C)Nc1nc2cc(Cl)c(Cl)cc2nc1S(C)(=O)=O | 31.2% (inactive)
34 | COc1cc(/C=C/C(=O)c2cc(OC)c(OC)c(OC)c2)ccc1Oc1nc(Nc2ccc(F)cc2)nc(N(C)C)n1 | 7.64% (active)
